From PubChem BioAssay
Calls of active or inactive are those of the source.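 How the source made its calls, unless noted: active means compounds that lower viability of the colon cancer cells in the luminescence readout, with no numeric limit stated; inactive means the rest.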

Assays:
[1] = Wnt pathway potentiators raising nuclear beta-catenin – imaging, WNT3A-conditioned medium, mouse C2C12, NPC library, primary screen (AID 1117326; in the data active means nuclear beta-catenin stimulation mostly above about 4.2%, no sharp cut-off; inactive means mostly below about 10%; further: reference of the scale not given here); conditions: stronger effect = higher value
[2] = stimulators of insulin release from INS-1E, primary screen, cell-based, 5 mM glucose, NPC library (AID 1117329;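 active means compound raises insulin release from rat beta cells at 5 mM glucose, no numeric limit stated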; further: reference of the scale not given here); conditions: rat INS-1E insulin secretion, at 10 µM, stronger effect = higher value
[3] = growth inhibition of GSK3B-pretreated HCT116 cells – cell-based, CellTiter-Glo, 0.2 to 20 µM (AID 1117336;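 active means compounds lowering colon cancer cell viability after pretreatment blocking the GSK3B kinase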); conditions: HCT116 viability after GSK3B inhibitor, at 20 µM, stronger effect = higher value
[4] = inhibition of endothelial tube formation, primary screen, imaging, VEGF stimulated, CD31 staining, tube area, NPC library (AID 1117340;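 active means compound that reduces growth-factor-driven endothelial tube area in a mixed cell culture, no cutoff stated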); conditions: VEGF-stimulated ADSC/ECFC co-culture, at 10 µM, stronger effect = higher value
[5] = GLP1 release stimulators, primary, NCI-H716, NPC library (AID 1117341;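 active means compound raises GLP1 secretion from the human gut endocrine cells, with no numeric limit stated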; further: reference of the scale not given here); conditions: NCI-H716 cells, at 10 µM, stronger effect = higher value
[6] = HCT116 colon cancer cell growth inhibition, primary screen, CellTiter-Glo luminescence, NPC library (AID 1117342;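 active means compounds that lower survival of HCT116 colon cancer cells in the luminescence readout, no numeric limit stated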); conditions: at 20 µM (top of the series)
[7] = reduced SW480 viability measured with CellTiter-Glo, NPC library, primary (AID 1117343); conditions: CellTiter-Glo luminescence; at 20 µM (top of the series)
[8] = NPC library primary testing for decreased DLD-1 cell viability via CellTiter-Glo (AID 1117346;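 active means compounds that lower survival of DLD-1 colon cancer cells in the luminescence readout, no cutoff given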); conditions: DLD-1 viability, CellTiter-Glo luminescence; at 20 µM (top of the series)

O=C(Nc1ccc(Cl)c(Cl)c1)C1CC1
inactive: nuclear beta-catenin stimulation ([1]; at 10 µM) 0.1% | insulin secretion stimulation [2] 2.2% | viability decrease [3] 25.6% | tube area decrease [4] 24.7% | GLP1 secretion stimulation [5] -0.1% | inhibition of viability [6] 43.4% | viability decrease (inhibition) [7] 25.2% | viability decrease (inhibition) [8] 9.7%
0.9%: nuclear beta-catenin stimulation ([1]; stimulation, at 2 µM)

OC1(c2ccccc2)CCNCC1
inactive: nuclear beta-catenin stimulation ([1]; at 10 µM) 0.2% | insulin secretion stimulation [2] -0.5% | viability decrease [3] 6% | tube area decrease [4] -1% | GLP1 secretion stimulation [5] 6.9% | inhibition of viability [6] 12.8% | viability decrease (inhibition) [7] 5.3% | viability decrease (inhibition) [8] 11.1%
0.6%: nuclear beta-catenin stimulation ([1]; stimulation, at 2 µM)

O=C(O)Cn1cnnn1
-0.1%: nuclear beta-catenin stimulation ([1]; stimulation, at 2 µM)
inactive: nuclear beta-catenin stimulation ([1]; at 10 µM) 0.5% | insulin secretion stimulation [2] -0.9% | viability decrease [3] -1.1% | tube area decrease [4] -3.2% | GLP1 secretion stimulation [5] 3.3% | inhibition of viability [6] 4.9% | viability decrease (inhibition) [7] -14.8% | viability decrease (inhibition) [8] 6%

CC(C=CC1=C(C)CCCC1(C)C)=CC=CC(C)=CC(=O)Oc1c(C)c(C)c2c(c1C)CC[C@@](C)(CCC[C@H](C)CCC[C@H](C)CCCC(C)C)O2
2.2%: nuclear beta-catenin stimulation ([1]; stimulation, at 2 µM)
inactive: nuclear beta-catenin stimulation ([1]; at 10 µM) 2.1% | insulin secretion stimulation [2] 2.9% | viability decrease [3] 2.5% | tube area decrease [4] -4.2% | GLP1 secretion stimulation [5] 2.3% | inhibition of viability [6] 32.1% | viability decrease (inhibition) [7] -36.9% | viability decrease (inhibition) [8] 4%

CC(C)(C)c1nnc(NS(=O)(=O)c2ccccc2)s1
inactive: nuclear beta-catenin stimulation ([1]; at 10 µM) 0.7% | viability decrease [3] -0.1% | tube area decrease [4] 17.7% | GLP1 secretion stimulation [5] -0.5% | inhibition of viability [6] -5.8% | viability decrease (inhibition) [7] -1.2% | viability decrease (inhibition) [8] -7%
active: insulin secretion stimulation [2] 33.5%
1.5%: nuclear beta-catenin stimulation ([1]; stimulation, at 2 µM)

O=C(Nc1ccc(Cl)cc1)Nc1ccc(Cl)c(C(F)(F)F)c1
-0.2%: nuclear beta-catenin stimulation ([1]; stimulation, at 2 µM)
inactive: nuclear beta-catenin stimulation ([1]; at 10 µM) 25.5% | insulin secretion stimulation [2] -0.8% | GLP1 secretion stimulation [5] -3.9%
active: viability decrease [3] 99.4% | tube area decrease [4] 108% | inhibition of viability [6] 99.3% | viability decrease (inhibition) [7] 102% | viability decrease (inhibition) [8] 102%

CCN1/C(=C/C=C/c2sc3ccccc3[n+]2CC)Sc2ccccc21
active: viability decrease [3] 99.1% | inhibition of viability [6] 98.8% | viability decrease (inhibition) [7] 103% | viability decrease (inhibition) [8] 102%
7.5%: nuclear beta-catenin stimulation ([1]; stimulation, at 2 µM)
inactive: nuclear beta-catenin stimulation ([1]; at 10 µM) 1.2% | insulin secretion stimulation [2] -0.5% | tube area decrease [4] -349% | GLP1 secretion stimulation [5] -2.9%

NCc1ccccc1Sc1ccccc1CO
1%: nuclear beta-catenin stimulation ([1]; stimulation, at 2 µM)
inactive: nuclear beta-catenin stimulation ([1]; at 10 µM) 0.6% | insulin secretion stimulation [2] -0.8% | viability decrease [3] -138% | tube area decrease [4] -11.8% | GLP1 secretion stimulation [5] 3.3% | inhibition of viability [6] 6.13% | viability decrease (inhibition) [7] 29.2% | viability decrease (inhibition) [8] -10.7%

COc1ccc2c(c1)c(CC(=O)OC/C=C(\C)CC/C=C(\C)CCC=C(C)C)c(C)n2C(=O)c1ccc(Cl)cc1
inactive: nuclear beta-catenin stimulation ([1]; at 10 µM) 2.2% | insulin secretion stimulation [2] 2.1% | viability decrease [3] -16.7% | tube area decrease [4] 5.1% | GLP1 secretion stimulation [5] -2.8% | inhibition of viability [6] 4.5% | viability decrease (inhibition) [7] 8.2% | viability decrease (inhibition) [8] -1.2%
3%: nuclear beta-catenin stimulation ([1]; stimulation, at 2 µM)

CCCCCCCC/C=C/C(=O)O
inactive: nuclear beta-catenin stimulation ([1]; at 10 µM) 1.3% | insulin secretion stimulation [2] 1.9% | viability decrease [3] -52.2% | tube area decrease [4] -10.1% | GLP1 secretion stimulation [5] -3.8% | inhibition of viability [6] 5.93% | viability decrease (inhibition) [8] 45%
active: viability decrease (inhibition) [7] 85.3%
0.6%: nuclear beta-catenin stimulation ([1]; stimulation, at 2 µM)

CC(=O)Oc1ccc(C2(c3ccc(OC(C)=O)cc3)C(=O)Nc3ccccc32)cc1
active: tube area decrease [4] 51.8%
0.9%: nuclear beta-catenin stimulation ([1]; stimulation, at 2 µM)
inactive: nuclear beta-catenin stimulation ([1]; at 10 µM) 1.7% | insulin secretion stimulation [2] -2.1% | viability decrease [3] 32.6% | GLP1 secretion stimulation [5] 4% | inhibition of viability [6] 39% | viability decrease (inhibition) [7] 15.8% | viability decrease (inhibition) [8] 49.1%

CNC(=O)c1cnn(-c2nc(N)c3ncn([C@@H]4O[C@H](CO)[C@@H](O)[C@H]4O)c3n2)c1
inactive: nuclear beta-catenin stimulation ([1]; at 10 µM) 2.6% | insulin secretion stimulation [2] -0.3% | viability decrease [3] 3.8% | tube area decrease [4] 20.4% | GLP1 secretion stimulation [5] 4.6% | inhibition of viability [6] 1% | viability decrease (inhibition) [7] 6.8% | viability decrease (inhibition) [8] -13.2%
4.8%: nuclear beta-catenin stimulation ([1]; stimulation, at 2 µM)

O=C(Cn1ccnc1[N+](=O)[O-])NCc1ccccc1
0.4%: nuclear beta-catenin stimulation ([1]; stimulation, at 2 µM)
inactive: nuclear beta-catenin stimulation ([1]; at 10 µM) -0.6% | insulin secretion stimulation [2] -1.9% | viability decrease [3] -22.5% | tube area decrease [4] -8.5% | GLP1 secretion stimulation [5] -4.4% | inhibition of viability [6] 1.8% | viability decrease (inhibition) [7] 7.9% | viability decrease (inhibition) [8] 1%

CCc1nnc(NS(=O)(=O)c2ccc(N)cc2)s1
2%: nuclear beta-catenin stimulation ([1]; stimulation, at 2 µM)
inactive: nuclear beta-catenin stimulation ([1]; at 10 µM) -0.1% | insulin secretion stimulation [2] -0.8% | viability decrease [3] 5.1% | tube area decrease [4] -5.1% | GLP1 secretion stimulation [5] -0.1% | inhibition of viability [6] -13.8% | viability decrease (inhibition) [7] 4.4% | viability decrease (inhibition) [8] -18.9%

CCCCCCCCCCCCCCCCN
inactive: nuclear beta-catenin stimulation ([1]; at 10 µM) 1.3% | insulin secretion stimulation [2] -2.4% | viability decrease [3] 5% | tube area decrease [4] 6.5% | GLP1 secretion stimulation [5] 0.9% | inhibition of viability [6] 5.9% | viability decrease (inhibition) [7] 4.5% | viability decrease (inhibition) [8] -6.6%
1.3%: nuclear beta-catenin stimulation ([1]; stimulation, at 2 µM)

N[C@H]1CN(c2c(F)cc3c(=O)c(C(=O)O)cn(C4C[C@@H]4F)c3c2Cl)CC12CC2 (some centres undefined)
active: viability decrease (inhibition) [7] 54.7%
1.9%: nuclear beta-catenin stimulation ([1]; stimulation, at 2 µM)
inactive: nuclear beta-catenin stimulation ([1]; at 10 µM) 0.1% | insulin secretion stimulation [2] 0.95% | viability decrease [3] 40.5% | tube area decrease [4] -10.7% | GLP1 secretion stimulation [5] -1.5% | inhibition of viability [6] 34.3% | viability decrease (inhibition) [8] -9.6%
